Source: PubChem BioAssay (EPA / NIEHS)
Active and inactive are the calls of the source. The calls were made as follows: active = hit-call score of the fitted dose curve at least 0.9, where 1 is the maximum; inactive = score below 0.9.

What was measured:
[1] = read-out: Human Leukocyte Antigen - DR isotype (HLADR), HLA-DRA (gene 3122); assay: BSK_BE3C_HLADR: BioMAP Diversity Plus: BE3C Assay for Human Leukocyte Antigen - DR isotype (HLADR) Biomarker Activity (AID 2283032); details: primary human bronchial epithelial cells; actives raise or lower the signal
Outline: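 BioMAP BE3C format: human bronchial epithelium, 24 h compound treatment, ELISA detection of HLA-DR, with bidirectional analysis relative to DMSO.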

[2] = read-out: Vascular cell adhesion molecule 1 (VCAM1), VCAM1 (gene 7412); assay: BSK_4H_VCAM1: BioMAP Diversity Plus: 4H Assay for Vascular cell adhesion molecule 1 (VCAM1) Biomarker Activity (AID 2283033); details: primary human endothelial cells (HUVEC); actives raise or lower the signal;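 also: cell-surface VCAM-1 protein measured by ELISA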
Outline: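 In this human endothelial (HUVEC) system, biomarker ELISA was run 24 h after compound addition, and total protein in parallel wells was assessed by SRB at 560 nm; DMSO served as negative control.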

[3] = read-out: Monokine induced gamma interferon (MIG), CXCL9 (gene 4283); assay: BSK_BE3C_MIG: BioMAP Diversity Plus: BE3C Assay for Monokine induced gamma interferon (MIG) Biomarker Activity (AID 2283035); details: primary human bronchial epithelial cells; actives raise or lower the signal;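 also: MIG protein measured by ELISA in BE3C cultures after 24 h of dosing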
Outline: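 Dose cells (human primary bronchial epithelial), incubate 24 h, quantify MIG by ELISA, then fit concentration–response in both directions relative to DMSO control.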

[4] = read-out: Transforming growth factor beta 1 (TGFb1), TGFB1 (gene 7040); assay: BSK_BE3C_TGFb1: BioMAP Diversity Plus: BE3C Assay for Transforming growth factor beta 1 (TGFb1) Biomarker Activity (AID 2283036;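 also: TGF-b1 protein level measured by ELISA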); details: primary human bronchial epithelial cells; actives raise or lower the signal
Outline: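 TGF-b1 measured via ELISA, 24 h after chemical dosing of human bronchial epithelial cells (BE3C). Overt cytotoxicity assessed in parallel by SRB (0.1%, TCA-fixed, 560 nm); analysis bidirectional relative to DMSO.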

[5] = read-out: Plasminogen activator inhibitor-1 (PAI1), SERPINE1 (gene 5054); assay: BSK_BE3C_PAI1: BioMAP Diversity Plus: BE3C Assay for Plasminogen activator inhibitor-1 (PAI1) Biomarker Activity (AID 2283037); details: primary human bronchial epithelial cells; actives raise or lower the signal
Outline: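 In this multiplexed primary-cell system, bronchial epithelial cells receive test chemical and are sampled at 24 h. PAI-1 is read by ELISA, with DMSO serving as negative control for bidirectional fitting.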

[6] = read-out: urokinase plasminogen activator (uPA), PLAU (gene 5328); assay: BSK_BE3C_uPA: BioMAP Diversity Plus: BE3C Assay for urokinase plasminogen activator (uPA) Biomarker Activity (AID 2283038); details: primary human bronchial epithelial cells; actives raise or lower the signal;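 also: uPA protein level quantified by ELISA in cell cultures; uPA read one day after compound addition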
Outline: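 Primary human bronchial epithelial cells, uPA measured by ELISA 24 h after dosing. Bidirectional change relative to DMSO; cytotoxicity checked in parallel cultures by sulforhodamine B total-protein staining.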

[7] = read-out: Interleukin-6 (IL6), IL6 (gene 3569); assay: BSK_CASM3C_IL6: BioMAP Diversity Plus: CASM3C Assay for Interleukin-6 (IL6) Biomarker Activity for (AID 2283040); details: primary human coronary artery smooth muscle cells; actives raise or lower the signal
[8] = read-out: Tissue plasminogen activator (tPA), PLAT (gene 5327); assay: BSK_BE3C_tPA: BioMAP Diversity Plus: BE3C Assay for Tissue plasminogen activator (tPA) Biomarker Activity (AID 2283041); details: primary human bronchial epithelial cells; actives raise or lower the signal;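 also: tPA level quantified by ELISA one day after compound addition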
Outline: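 Using human lung primary bronchial epithelial cells, tPA was measured by ELISA 24 h after dosing; data fitted relative to DMSO.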

[9] = read-out: Interleukin-8 (IL8), CXCL8 (gene 3576); assay: BSK_CASM3C_IL8: BioMAP Diversity Plus: CASM3C Assay for Interleukin-8 (IL8) Biomarker Activity (AID 2283042); details: primary human coronary artery smooth muscle cells; actives raise or lower the signal;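 also: IL-8 protein level quantified by ELISA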
[10] = read-out: Human Leukocyte Antigen - DR isotype (HLADR), HLA-DRA (gene 3122); assay: BSK_CASM3C_HLADR: BioMAP Diversity Plus: CASM3C Assay for Human Leukocyte Antigen - DR isotype (HLADR) Biomarker Activity (AID 2283043); details: primary human coronary artery smooth muscle cells; actives raise or lower the signal;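 also: cell-surface HLA-DR protein level quantified by ELISA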
[11] = read-out: Macrophage colony-stimulating factor (MCSF), CSF1 (gene 1435); assay: BSK_CASM3C_MCSF: BioMAP Diversity Plus: CASM3C Assay for Macrophage colony-stimulating factor (MCSF) Biomarker Activity (AID 2283044); details: primary human coronary artery smooth muscle cells; actives raise or lower the signal;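 also: M-CSF protein amount quantified by ELISA after 24 h exposure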
[12] = read-out: Low-density lipoprotein receptor (LDLR), LDLR (gene 3949); assay: BSK_CASM3C_LDLR: BioMAP Diversity Plus: CASM3C Assay for Low-density lipoprotein receptor (LDLR) Biomarker Activity (AID 2283045); details: primary human coronary artery smooth muscle cells; actives raise or lower the signal;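 also: LDLR protein level on the cell surface quantified by ELISA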
[13] = read-out: Monocyte Chemoattractant Protein-1 (MCP1), CCL2 (gene 6347); assay: BSK_CASM3C_MCP1: BioMAP Diversity Plus: CASM3C Assay for Monocyte Chemoattractant Protein-1 (MCP1) Biomarker Activity (AID 2283046); details: primary human coronary artery smooth muscle cells; actives raise or lower the signal;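 also: MCP-1 level quantified by ELISA 24 h after dosing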
[14] = BSK_CASM3C_Proliferation: Cell Proliferation Assessment in the BioMAP Diversity Plus: CASM3C Assay (AID 2283047); details: primary human coronary artery smooth muscle cells;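 also: sulforhodamine B total protein stain as relative cell number at 560 nm; sub-confluent cells exposed 48 h before staining; fitted both ways against DMSO so gain or loss of cell number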
[15] = read-out: Monokine induced gamma interferon (MIG), CXCL9 (gene 4283); assay: BSK_CASM3C_MIG: BioMAP Diversity Plus: CASM3C Assay for Monokine induced gamma interferon (MIG) Biomarker Activity (AID 2283048); details: primary human coronary artery smooth muscle cells; actives raise or lower the signal;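 also: MIG protein level measured by ELISA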
[16] = read-out: serum amyloid A (SAA), SAA1 (gene 6288); assay: BSK_CASM3C_SAA: BioMAP Diversity Plus: CASM3C Assay for serum amyloid A (SAA) Biomarker Activity (AID 2283049); details: primary human coronary artery smooth muscle cells; actives raise or lower the signal;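 also: SAA protein level quantified by ELISA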
[17] = BSK_CASM3C_SRB: Viability Assessment in the BioMAP Diversity Plus: CASM3C Assay (AID 2283050); details: primary human coronary artery smooth muscle cells;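 also: total protein by SRB staining as cytotoxicity measure in parallel cultures; cells exposed to compound for 24 h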
[18] = read-out: Vascular endothelial growth factor receptor 2 (Homo sapiens) (UniProt P35968); assay: BSK_4H_VEGFRII: BioMAP Diversity Plus: 4H Assay for Vascular endothelial growth factor receptor 2 (VEGFR2) Biomarker Activity (AID 2283031); details: primary human endothelial cells (HUVEC); actives raise or lower the signal
Outline: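 Primary human umbilical vein endothelial cells (4H system), 24 h exposure; cell-surface VEGFR2 measured by ELISA. Bidirectional fitting versus DMSO; cytotoxicity checked in parallel by SRB total-protein staining.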

Measured: AC50

[2H]C1([2H])[n+]2ccccc2-c2cccc[n+]2C1([2H])[2H]
inactive: [1] | [2] | [3] | [4] | [5] | [6] | [7] | [8] | [9] | [10] | [11] | [12] | [15] | [16] | [17]
active: [13] 0.156 µM | [14] 10.6 µM

O=C(O)COc1ccc(Cl)cc1Cl
inactive: [18] | [1] | [2] | [3] | [4] | [5] | [6] | [7] | [8] | [9] | [10] | [11] | [12] | [13] | [14] | [15] | [16] | [17]

Cc1[nH]c(=O)n(C(C)(C)C)c(=O)c1Cl
inactive: [18] | [1] | [2] | [3] | [4] | [5] | [6] | [7] | [8] | [9] | [10] | [11] | [12] | [13] | [14] | [15] | [16] | [17]

C#CCN1C(=O)COc2cc(F)c(N3C(=O)C4=C(CCCC4)C3=O)cc21
inactive: [18] | [2] | [3] | [4] | [5] | [6] | [7] | [8] | [9] | [10] | [11] | [12] | [13] | [14] | [15] | [16] | [17]
active: [1] 3.97 µM
